# Source: PubChem BioAssay (Tox21)
# Inconclusive results are not listed. Entries that show only a call come without a potency. Active and inactive are the calls of the source. Calls follow the shape of the dose curve; as a rule, active = well fitted cell-killing curve with a large enough effect in the repeat runs; inconclusive = weak or mixed curves; inactive = flat fitted curve, though single readings scatter.
# Assay: qHTS RealTime-Glo MT Cell Viability Assay in HepG2 cells - 8 hour (AID 1224873); also: nearly all actives have a fitted effect of over 55% in size
# Conditions: RealTime-Glo luminescence; series mostly up to 76.8 µM; viability change, negative = cytotoxic: at the top concentration
# Text: National Center for Advancing Translational Sciences [NCATS]
# NIH Chemical Genomics Center [NCGC]
# U.S. Environmental Protection Agency [EPA]
# National Institutes of Environmental Health Sciences [NIEHS]
# National Toxicology Program [NTP]
# U.S. Food and Drug Administration [FDA]
# Measure of cell viability is critical in the cell-base assay. Analysis of cell viability is necessary for the characterization of cell responses to cytotoxic drugs and environmental stress. A RealTime-Glo MT Cell Viability Assay to monitor cell viability in real time of continues cell culture during 40 hours of compound treatment was used to screen Tox21 10K library compounds in HepG2 cells. The RealTime-Glo MT Cell Viability Assay is a nonlytic, homogeneous, bioluminescent method to measure cell viability in real time using a simple, plate-based method. The assay involves adding NanoLuc luciferase and a cell-permeant prosubstrate to cells in culture. Viable cells reduce the proprietary prosubstrate to generate a substrate for NanoLuc luciferase. This substrate diffuses from cells into the surrounding culture medium, where it is rapidly used by the NanoLuc Enzyme to produce a luminescent signal. The signal correlates with the number of viable cells, making the assay well suited for cytotoxicity studies.
# Tox21 Assay Protocol Summary:
# The mixture of HepG2 cell suspension and reagents were dispensed at 600cells/6 ul/well in 1536-well tissue culture treated black solid bottom plates using a Multidrop dispenser. After the assay plates were incubated at a 37 C/5% CO2 incubator for 5 hours, 23 nL of compounds dissolved in DMSO, positive and negative controls was transferred to the assay plate by a pintool work station. The plates were incubated at 37 C for 40 hours. The luminescence intensity were measured at 0h, 8h, 16h, 24h, 32h and 40h time points using ViewLux plate reader during compound treatment.
# Potency is read from the fitted curve at half-maximal effect.
SMILES,Potency,"viability change, negative = cytotoxic"
Cc1ccc(S(=O)(=O)O)cc1C,inactive,
C[C@]12C=CC(=O)C=C1CC[C@H]1[C@@H]3C[C@@H](O)[C@](O)(C(=O)CO)[C@@]3(C)C[C@H](O)[C@@]12F,inactive,
CC1=CC(C)(C)Nc2ccccc21,inactive,
C=C[C@H]1CN2CC[C@H]1C[C@@H]2[C@@H](O)c1ccnc2ccc(OC)cc12,inactive,
C[N+](C)(C)CCO,inactive,
Cc1ccc(C)c(O)c1,inactive,
O=C(O)c1ccc(O)cc1,inactive,
O=C1OC2(c3ccccc31)c1cc(I)c(O)c(I)c1Oc1c2cc(I)c(O)c1I,39 µM (active),
CCC/C=C/C=O,inactive,
CC(C)[C@@H]1CC[C@@H](C)CC1=O,inactive,
COC(=O)c1ccc(C)cc1,inactive,
CC[C@]12CCCN3CCc4c(n(c5ccccc45)[C@@](O)(C(=O)OC)C1)[C@@H]32,inactive,
Nc1cc(Cl)c(N)c(Cl)c1,inactive,
O=S1(=O)CCCO1,inactive,
OC[C@H]1O[C@@H]2O[C@H]3[C@H](O)[C@@H](O)[C@@H](O[C@H]4[C@H](O)[C@@H](O)[C@@H](O[C@H]5[C@H](O)[C@@H](O)[C@@H](O[C@H]6[C@H](O)[C@@H](O)[C@@H](O[C@H]7[C@H](O)[C@@H](O)[C@@H](O[C@H]1[C@H](O)[C@H]2O)O[C@@H]7CO)O[C@@H]6CO)O[C@@H]5CO)O[C@@H]4CO)O[C@@H]3CO,inactive,
O=C(O)COCCN1CCN(C(c2ccccc2)c2ccc(Cl)cc2)CC1 (stereo not given),inactive,
IC(I)I,inactive,
Cc1ccc(C(C)(C)C)c(O)c1,,-15.1% (inactive)
C=CCCCCCCCCCC,inactive,
[O-]/[N+](=N\O)c1ccccc1,inactive,

SMILES,Potency,"viability change, negative = cytotoxic"
CC(C)=CCO,inactive,
CCC(Cc1c(I)cc(I)c(N)c1I)C(=O)O (stereo not given),inactive,
CCCCCCCCCCCCO,inactive,
CC(C)(C)c1cccc(C(C)(C)C)c1O,inactive,
CN(Cc1cnc2nc(N)nc(N)c2n1)c1ccc(C(=O)N[C@@H](CCC(=O)O)C(=O)O)cc1,inactive,
CC(=O)[C@@]1(O)CC[C@H]2[C@@H]3C[C@H](C)C4=CC(=O)C=C[C@]4(C)[C@@]3(F)[C@@H](O)C[C@@]21C,inactive,
FC(F)(F)C(Cl)Br (stereo not given),inactive,
Clc1ccc(Sc2cc(Cl)c(Cl)cc2Cl)cc1,inactive,
Nc1cc([N+](=O)[O-])ccc1C(=O)O,inactive,
CN1CCOCC1,inactive,
OCCNCCO,inactive,
Cc1ccc2c(c1)C(=O)OC2=O,inactive,
Nc1ccc2c(O)cc(S(=O)(=O)O)cc2c1,inactive,
O=C1CCc2ccccc2O1,inactive,
NCCOCCO,inactive,
NCCS(=O)(=O)O,inactive,
ClC/C=C/CCl,inactive,
COC(=O)CC(=O)OC,inactive,
O=[Se](O)O,inactive,
C=CN1CCCC1=O,inactive,
